# Measured values reported in the supplement of paper PMC8728848.
# Many of the other results were omitted from the sample, so the strongest signals are more common in it than they were.
# B1: MXA PilAct-eGFP (Myxococcus xanthus), Q59589 (protein)
# chain: MRVSRFNPRNRGFTLIELMIVVAIIGILAAIAIPNFIKFQARSKQSEAKTNLKALYTAQKSFFSEKDRYSDFANEIGFAPERGNRYGYRVSAAAGDCEVRNAADLPVPAAGVPCISNDSFRFGANSAIDDPTPVVARFVPQGAAGWNTTLGVQPTIADCPNCNFFAGARGNADNEATFDDWVIAGFEGSGQVGPCSEAGNVASGTPYNTRNDVACDGAAQ
# Key:
# Test in all cases: glycan array binding signal (z-score within array); higher = stronger binding
# Settings in all cases: glycan notation: IUPAC condensed, linker removed
# [1] = biological target: Fuc(a1-2)Gal(b1-3)GalNAc(a1-3)[Fuc(a1-2)]Gal(b1-4)Glc
# Outline: (§1)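 The Consortium for Functional Glycomics database supplied 3228 glycan arrays, of which those lacking an available protein sequence were dropped. The binding signal, a within-array Z-score, was averaged across arrays of the same protein sequence and across linkers. Negative scores can be read as non-binding.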
# [2] = biological target: Fuc(a1-2)Gal(b1-3)GlcNAc(b1-3)GalNAc
# Outline: as §1
# [3] = biological target: Fuc(a1-2)Gal(b1-3)GlcNAc(b1-3)[Neu5Ac(a2-6)Gal(b1-4)GlcNAc(b1-6)]Gal(b1-4)Glc
# Outline: as §1
# [4] = biological target: Fuc(a1-2)Gal(b1-4)GlcNAc(b1-3)Gal(b1-4)GlcNAc
# Outline: as §1
# [5] = biological target: Fuc(a1-2)Gal(b1-4)GlcNAc(b1-3)Gal(b1-4)GlcNAc(b1-3)Gal(b1-4)GlcNAc
# Outline: as §1
# [6] = biological target: Fuc(a1-2)Gal(b1-4)[Fuc(a1-3)]GlcNAc(b1-2)Man(a1-3)[Fuc(a1-2)Gal(b1-4)[Fuc(a1-3)]GlcNAc(b1-2)Man(a1-6)]Man(b1-4)GlcNAc(b1-4)[Fuc(a1-6)]GlcNAc
# Outline: as §1
# [7] = biological target: Fuc(a1-2)Gal(b1-4)[Fuc(a1-3)]GlcNAc(b1-3)Gal(b1-4)[Fuc(a1-3)]GlcNAc(b1-3)Gal(b1-4)[Fuc(a1-3)]GlcNAc
# Outline: as §1
# [8] = biological target: Fuc(a1-2)Gal3S(b1-4)GlcNAc
# Outline: as §1
# [9] = biological target: Fuc(a1-2)[Gal(a1-3)]Gal(b1-4)GlcNAc
# Outline: as §1
# [10] = biological target: Fuc(a1-2)[Gal(a1-3)]Gal(b1-4)GlcNAc(b1-2)Man
# Outline: as §1
# [11] = biological target: Fuc(a1-2)[GalNAc(a1-3)]Gal(b1-4)GlcNAc(b1-2)Man(a1-3)[Fuc(a1-2)[GalNAc(a1-3)]Gal(b1-4)GlcNAc(b1-2)Man(a1-6)]Man(b1-4)GlcNAc(b1-4)GlcNAc
# Outline: as §1
# [12] = biological target: Fuc(a1-2)[GalNAc(a1-3)]Gal(b1-4)GlcNAc(b1-3)Gal(b1-4)GlcNAc
# Outline: as §1
# [13] = biological target: Fuc(a1-2)[GalNAc(a1-3)]Gal(b1-4)GlcNAc(b1-6)GalNAc
# Outline: as §1
# [14] = biological target: Fuc(a1-3)[Gal(b1-4)]GlcNAc(b1-6)[Gal(b1-3)GlcNAc(b1-3)]Gal(b1-4)Glc
# Outline: as §1
# [15] = biological target: Fuc(a1-3)[GalNAc(b1-4)]GlcNAc
# Outline: as §1
# Gal(a1-3)Gal(b1-3)GlcNAc = biological target: Gal(a1-3)Gal(b1-3)GlcNAc
# Outline: as §1
# [16] = biological target: Gal(b1-3)GlcNAc(b1-2)Man(a1-3)[GlcNAc(b1-4)][Gal(b1-3)GlcNAc(b1-2)Man(a1-6)]Man(b1-4)GlcNAc(b1-4)GlcNAc
# Outline: as §1
# [17] = biological target: Gal(b1-3)GlcNAc(b1-3)Gal(b1-4)GlcNAc(b1-2)[Gal(b1-3)GlcNAc(b1-3)Gal(b1-4)GlcNAc(b1-6)]Man(a1-6)[Gal(b1-3)GlcNAc(b1-3)Gal(b1-4)GlcNAc(b1-2)Man(a1-3)]Man(b1-4)GlcNAc(b1-4)[Fuc(a1-6)]GlcNAc
# Outline: as §1
# [18] = biological target: Gal(b1-3)GlcNAc(b1-3)Gal(b1-4)GlcNAc(b1-3)Gal(b1-4)GlcNAc(b1-2)[Gal(b1-3)GlcNAc(b1-3)Gal(b1-4)GlcNAc(b1-3)Gal(b1-4)GlcNAc(b1-6)]Man(a1-6)[Gal(b1-3)GlcNAc(b1-3)Gal(b1-4)GlcNAc(b1-3)Gal(b1-4)GlcNAc(b1-2)Man(a1-3)]Man(b1-4)GlcNAc(b1-4)[Fuc(a1-6)]GlcNAc
# Outline: as §1
# [19] = biological target: Gal(b1-3)[Fuc(a1-4)]GlcNAc(b1-3)Gal(b1-3)[Fuc(a1-4)]GlcNAc
# Outline: as §1
# Gal(b1-4)Glc = biological target: Gal(b1-4)Glc
# Outline: as §1
# [20] = biological target: Gal(b1-4)GlcNAc(b1-3)Gal(b1-4)GlcNAc(b1-2)[Gal(b1-4)GlcNAc(b1-3)Gal(b1-4)GlcNAc(b1-6)]Man(a1-6)[Gal(b1-4)GlcNAc(b1-3)Gal(b1-4)GlcNAc(b1-2)Man(a1-3)]Man(b1-4)GlcNAc(b1-4)GlcNAc
# Outline: as §1
# [21] = biological target: Gal(b1-4)GlcNAc(b1-3)Gal(b1-4)GlcNAc(b1-3)Gal(b1-4)GlcNAc(b1-3)Gal(b1-4)GlcNAc(b1-2)[Gal(b1-4)GlcNAc(b1-3)Gal(b1-4)GlcNAc(b1-3)Gal(b1-4)GlcNAc(b1-3)Gal(b1-4)GlcNAc(b1-6)]Man(a1-6)[Gal(b1-4)GlcNAc(b1-3)Gal(b1-4)GlcNAc(b1-3)Gal(b1-4)GlcNAc(b1-3)Gal(b1-4)GlcNAc(b1-2)Man(a1-3)]Man(b1-4)GlcNAc(b1-4)[Fuc(a1-6)]GlcNAc
# Outline: as §1
# [22] = biological target: Gal(b1-4)GlcNAc(b1-6)Gal(b1-4)GlcNAc
# Outline: as §1
# Gal(b1-4)GlcNAc6P = biological target: Gal(b1-4)GlcNAc6P
# Outline: as §1
# Gal3S(b1-4)GlcNAc = biological target: Gal3S(b1-4)GlcNAc
# Outline: as §1
binder,measurement,setting,value
B1,glycan array binding signal (z-score),[1],0.469
same,glycan array binding signal (z-score),[2],-0.348
same,glycan array binding signal (z-score),[3],-0.4
same,glycan array binding signal (z-score),[4],0.643
same,glycan array binding signal (z-score),[5],2.63
same,glycan array binding signal (z-score),[6],-0.459
same,glycan array binding signal (z-score),[7],-0.292
same,glycan array binding signal (z-score),[8],-0.55
same,glycan array binding signal (z-score),[9],0.335
same,glycan array binding signal (z-score),[10],-0.112
same,glycan array binding signal (z-score),[11],3.39
same,glycan array binding signal (z-score),[12],-0.546
same,glycan array binding signal (z-score),[13],0.269
same,glycan array binding signal (z-score),[14],-0.768
same,glycan array binding signal (z-score),[15],-1.22
same,glycan array binding signal (z-score),Gal(a1-3)Gal(b1-3)GlcNAc,-1.1
same,glycan array binding signal (z-score),[16],0.003
same,glycan array binding signal (z-score),[17],6.11
same,glycan array binding signal (z-score),[18],4.94
same,glycan array binding signal (z-score),[19],-2.03
same,glycan array binding signal (z-score),Gal(b1-4)Glc,-1.09
same,glycan array binding signal (z-score),[20],-0.993
same,glycan array binding signal (z-score),[21],3.46
same,glycan array binding signal (z-score),[22],0.221
same,glycan array binding signal (z-score),Gal(b1-4)GlcNAc6P,0.348
same,glycan array binding signal (z-score),Gal3S(b1-4)GlcNAc,-0.174
